# UDG counterscr: blocks uracil-DNA glycosylase in AID counter-screen. Potency, µM (top dose mostly 115 µM), hits mostly inhibitors. 91,000 tested, 0.14% active. FRET deamination/UDG coupled assay, UDG read, 4 h. AID 1347430; note: nearly all actives have a fitted effect of over 65% in size
# AID inh: activation induced cytidine deaminase inhibition. AID deamination FRET fluorescence, UDG-coupled, 4 h. 91,000 tested, 0.32% active. AID 1347428. Potency, µM (top dose mostly 115 µM), usual class: inhibitors. Q9GZX7; note: nearly all actives have a fitted effect of over 25% in size
# Target sequence (Q9GZX7 whole entry, looked up): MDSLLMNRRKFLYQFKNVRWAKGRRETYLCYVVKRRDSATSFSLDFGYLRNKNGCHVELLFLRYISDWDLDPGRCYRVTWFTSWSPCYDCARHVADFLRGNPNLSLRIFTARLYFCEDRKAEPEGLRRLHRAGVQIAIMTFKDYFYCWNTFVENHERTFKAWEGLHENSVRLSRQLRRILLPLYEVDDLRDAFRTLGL
# Hits are given with their value; n = inactive; u = inconclusive. Shown are actives, neighbours in structure and some others; about 0.47% of the full set was active somewhere. Calls come from the whole dose curve; as a rule, active = well fitted curve in the direction sought with a large enough effect; inconclusive = small, poorly fitted or top-dose-only effect, or another doubt; inactive = no such curve, though single readings can be large; an effect the other way counts as inactive or inconclusive.
SMILES,UDG counterscr,AID inh
COc1cccc(/C=C(\C#N)c2nc3ccccc3c(=O)[nH]2)c1OC,n,n
COc1ccccc1C(=O)Nc1nc2nc(C)c(Cc3ccccc3)c(=O)n2[nH]1,n,35µM
C=C(C)CC1Cc2c(Br)cccc2C(CC(=C)C)N1 (stereo not given),n,n
CCOC(=O)CSc1nc(-c2ccc(OCC)cc2)cc(C(F)(F)F)c1C#N,n,n
COc1ccc(NC(=O)CCS(=O)(=O)c2nc(-c3cccs3)cc(C(F)(F)F)n2)cc1,n,n
CCCNc1nc(-c2ccc(S(=O)(=O)N3CCOCC3)cc2)cs1,n,n
Cc1ccc(Cl)cc1OCc1n[nH]c(=S)n1C,n,n
CCn1cc2nc(SCc3ccc(F)cc3)n(CCc3ccccc3)c(=O)c2n1,n,35µM
COc1ccccc1C(=O)Nc1ccc(OCc2cc(=O)n3cccc(C)c3n2)cc1,n,n
OCCc1cnccn1,n,n
Cn1nc(C(=O)OCC(=O)Nc2ccc(OCc3ccccc3)cc2)c2ccccc2c1=O,n,n
COc1ccc(OC)c(/C=N/OCc2c(Cl)cccc2Cl)c1,n,n
COc1cc(/C=C(\C#N)C(=O)Nc2nnc(C(F)(F)F)s2)ccc1OCc1ccc(C(F)(F)F)cc1C(F)(F)F,n,50µM
N#CC1=C(N)Oc2n[nH]c(-c3ccccc3)c2C12C(=O)N(Cc1cccc(F)c1)c1ccccc12 (stereo not given),n,n
N#CCCCSc1ccc2c(c1)OCCCO2,n,n
CCOC(=O)C1C(c2ccccc2F)NC(=O)NC1(O)C(F)(F)F (stereo not given),n,n
CCc1cccc(NC(=O)c2c(C)oc3ncnc(N4CCCCC4)c23)c1,89.1µM,n
COc1ccc(CNC(=O)Nc2ccc3c(c2)N(C)C(=O)c2ccccc2S3)cc1OC,n,89µM
COc1ccc(-c2ccc(CCC(=O)O)n2NC(=O)c2ccccc2Cl)cc1,n,n
Cc1ccc(-c2csc(Nc3ccc(S(=O)(=O)Nc4nc(C)cc(C)n4)cc3)n2)cc1,u,n
COc1ccc(N(C(=O)c2ccccc2C)S(=O)(=O)c2ccc(C)cc2)cc1,79µM,u
CCn1cc2nc(SCc3ccc(C)cc3)n(CCc3ccccc3)c(=O)c2n1,n,u
C=Cc1ccc(CSc2nc(-c3ccc(Cl)cc3)nc3c2Cc2c(CO)cnc(C)c2O3)cc1,n,n
c1ccc(Nc2ccc(-n3cccc3)cc2)cc1,n,n
Cc1ccc(NC(=O)c2c(C)oc3ncnc(N4CCCCC4)c23)cc1Cl,u,n
SMILES,UDG counterscr,AID inh
COc1ccc(-n2c(=O)c3c4c(sc3n(Cc3ccc(C(C)(C)C)cc3)c2=O)CCC4)c(OC)c1,u,35.5µM
NNc1nncc2ccccc12,35µM,45µM
Cc1nc2c(C(=O)NCc3ccccc3)c[nH]n2c(=O)c1Cc1ccccc1Cl,n,89.1µM
CCCN(C(=O)CCc1nc(-c2ccc(OC)cc2)no1)c1ccccc1F,n,39.8µM
Cc1cccc(C)c1NC(=O)c1cc(S(=O)(=O)N2CCCc3ccccc32)ccc1F,89µM,n
CC1Cc2ccccc2N1S(=O)(=O)c1nnc(NC(=O)c2ccccc2Br)s1 (stereo not given),n,44.7µM
CCOc1ccccc1OCCCCn1c(-c2ccc(Cl)cc2)nc2ccccc2c1=O,n,32µM
COc1ccc(-c2noc(N3CCC(C(=O)N(C)c4cc(Cl)ccc4OC)CC3)n2)cc1,n,79µM
CCCCc1ccc(NC(=S)NN2CCN(C)CC2)cc1,n,n
CCCOc1ccc(C(=O)N(Cc2ccc(C(C)C)cc2)C2CCS(=O)(=O)C2)cc1 (stereo not given),n,u
CCc1cc(=O)n(CC(=O)N2CCCCC2C)c(-c2ccccc2)n1 (stereo not given),n,n
CCOc1ccc(/C=C/C(=O)c2cccc(Br)c2)cc1OC,n,n
COc1cc(/C=C(/C#N)C(=O)Nc2ccccc2C(F)(F)F)ccc1OCc1ccc(F)cc1,n,n
COCCn1cnc2c1c(=O)n(CC(=O)Nc1ccc3c(c1)OCO3)c(=O)n2Cc1ccccc1,n,n
CC1Cc2ccccc2N1S(=O)(=O)c1nnc(NC(=O)c2ccccc2)s1 (stereo not given),n,n
COc1cc(/C=C2\NC(=O)NC2=O)cc(Br)c1OCC(=O)O,n,n
[N-]=[N+]=Nc1ccc(C(=O)CSC[C@H](NC(=O)CC[C@H](N)C(=O)O)C(=O)NCC(=O)O)cc1,n,89µM
O=C(NCCCCCO)C1CCN(c2nc(Cl)nc3nc[nH]c23)CC1,89µM,n
Cc1ccc(C)c(C(=O)CSc2cccc3cccnc23)c1,n,35µM
ClCC(Cl)C[n+]1cccc2ccccc21 (stereo not given),n,n
CC(C)Oc1ccc(C(=O)NCCc2csc(-c3cccc(F)c3)n2)cc1,n,45µM
O=C(CCNc1nc(Cl)nc2nc[nH]c12)NC1CC1,n,n
